This is a sample that favours compounds with a hit; in the whole collection about 1.4% have one here.
Bcl-xL primary – inhibitors of human Bcl-xL, primary screen, biochemical, fluorescence polarization, HTS; GST-Bcl-xL / FITC-Bim BH3 peptide fluorescence polarization; inhibition, % at 10.9 µM; 320,000 tested, 0.7% active;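 active means inhibition above the mean of all tested compounds plus 3 SD, cutoff set per campaign, cut at about 30% in these data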;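 further: 0% = DMSO wells and 100% = unlabeled Bim-BH3 peptide competitor; inhibitors lower millipolarization by displacing the labeled peptide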
MCL1-BIM inh – inhibitors of MCL1 binding to BIM-BH3, primary screen, biochemical, fluorescence polarization; Induced myeloid leukemia cell differentiation protein Mcl-1 (Homo sapiens), Q07820; GST-MCL1 / FITC-Bim-BH3 fluorescence polarization; inhibition, % at 10.9 µM; 320,000 tested, 0.68% active; AID 2057, 2009;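 active means inhibition above the mean inhibition of all tested compounds plus 3 SD, set per campaign, cut at about 40% in these data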;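 further: 0% = DMSO wells and 100% = unlabeled Bim-BH3 peptide control; higher means more loss of mP so more displacement of Bim peptide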
eLon inh – inhibitors of E. coli Lon protease, primary screen, biochemical, fluorescence polarization; purified E. coli Lon protease; inhibition, % at 7.94 µM; 360,000 tested, 0.42% active; in the data active means inhibition above about 13%, passing the limit was not always enough;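 further: 0% = enzyme with probe and DMSO and 100% = no enzyme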
Target sequence (P0A9M0 whole entry, looked up): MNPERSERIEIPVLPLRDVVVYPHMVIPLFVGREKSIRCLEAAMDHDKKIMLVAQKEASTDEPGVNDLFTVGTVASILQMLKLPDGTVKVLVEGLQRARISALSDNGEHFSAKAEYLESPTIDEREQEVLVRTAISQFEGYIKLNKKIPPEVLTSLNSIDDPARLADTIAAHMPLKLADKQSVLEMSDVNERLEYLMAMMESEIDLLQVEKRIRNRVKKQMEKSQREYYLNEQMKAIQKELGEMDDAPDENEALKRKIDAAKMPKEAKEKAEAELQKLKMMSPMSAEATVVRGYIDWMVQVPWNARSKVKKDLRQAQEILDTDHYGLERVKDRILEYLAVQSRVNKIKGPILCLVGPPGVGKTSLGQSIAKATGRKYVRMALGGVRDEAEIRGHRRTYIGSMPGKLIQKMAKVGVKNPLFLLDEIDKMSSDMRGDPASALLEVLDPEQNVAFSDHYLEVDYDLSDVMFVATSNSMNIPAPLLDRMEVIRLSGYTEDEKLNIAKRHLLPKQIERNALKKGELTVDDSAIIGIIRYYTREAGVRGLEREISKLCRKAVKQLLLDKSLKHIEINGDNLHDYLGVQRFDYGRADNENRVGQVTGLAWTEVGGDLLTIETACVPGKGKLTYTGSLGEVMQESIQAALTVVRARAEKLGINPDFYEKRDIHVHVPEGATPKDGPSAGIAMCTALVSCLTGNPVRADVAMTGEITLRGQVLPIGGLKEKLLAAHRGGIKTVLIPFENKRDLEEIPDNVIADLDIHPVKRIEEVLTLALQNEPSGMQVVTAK
EBV gp42 block – Epstein-Barr virus gp42 inhibitors, primary screen, biochemical, uHTS, fluorescence polarization; Glycoprotein 42 (Epstein-Barr virus (strain AG876)), Q1HVG2; Fluorescence polarization binding assay, mP read-out; inhibition, % (tested at 21.74 µM); 220,000 tested, 0.42% active; in the data active means inhibition above about 50%
GLD-1 TGE inh – GLD-1/TGE RNA complex disruptors, primary screen, biochemical, fluorescence polarization. Female germline-specific tumor suppressor gld-1 (Caenorhabditis elegans), Q17339. purified GLD-1 + fluorescein TGE RNA. inhibition, % at 5.96 µM. 320,000 tested, 0.44% active. AID 2280, 2010;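 active means percent inhibition above a per-plate cutoff, the plate mean of test compounds plus 3 SD, cut at about 30% in these data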;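 further: 0% = DMSO wells with GLD-1 and probe and 100% = wells lacking GLD-1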
MEX-5 binding – MEX-5 zinc finger RNA-binding disruptors – biochemical, C. elegans, fluorescence polarization, MLPCN library, primary screen; MEX-5/FITC-TCR2 RNA binding; active compounds read low; 300,000 tested, 0.38% active; Zinc finger protein mex-5 (Caenorhabditis elegans), Q9XUB2; activity score (negative = inhibition of binding), % at 10 µM; AID 1832, 2009;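 active means inhibition past about -25% in most replicates, and total fluorescence under double the plate's negative control median, limit read from the data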;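 further: 0% = DMSO and -100% = 5 µM competing unlabeled TCR2 RNA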
* hit, by the source's call; i = inactive; ? = inconclusive; · = no result given.

SMILES	Bcl-xL primary	MCL1-BIM inh	eLon inh	EBV gp42 block	GLD-1 TGE inh	MEX-5 binding
O=C(NC1CC1)c1cc(-c2ccco2)nc2ccccc12	·	·	-1.2	83.6*	·	-0.1
COC(=O)CCC(=O)OC1(C)C(=O)C2=CN(Cc3ccco3)C(c3ccc(OC)cc3)=CC2=C(Br)C1=O (centres undefined)	52.2*	49.4*	·	·	44.4*	-37.1*
O=C(COC(=O)c1ccccc1C(=O)c1ccccc1)Nc1cccc([N+](=O)[O-])c1	3.4	10.8	-9.9	11.3	6.4	0.1
COc1ccc(-c2cc(-c3ccco3)[nH]c(=O)c2C#N)cc1OC	46.3*	46.3*	-21.5	5.9	15.8	-16.0
CC(C)(C)N1CC(c2nc3ccccc3n2CCOc2ccccc2)CC1=O (centres undefined)	2.0	1.0	0.5	66.9*	-2.7	0.3
Cn1c(=O)c2[nH]c(N=NN3CCCCC3)nc2n(C)c1=O	·	·	-4.5	·	·	·
CCOc1ccc(S(=O)(=O)N(C(=O)c2ccco2)c2cc3sc(=O)oc3c3ccccc23)cc1	13.8	38.3	3.5	-2.2	-3.4	-1.8
O=C(/C=C/N1CCOCC1)c1ccc(-c2ccccc2)cc1	-1.7	-4.3	-7.8	-11.3	-0.1	-35.2*
CCc1c(C(=O)NNC(=S)Nc2ccc(S(=O)(=O)Nc3ncccn3)cc2)csc1C	5.0	16.4	-0.3	·	0.5	-48.1*
S=C(Nc1ccc2nc(-c3ccccn3)c(-c3ccccn3)nc2c1)N1CCCCC1	·	·	13.8	54.6*	·	·
CN(C)c1ccc2nc3ccc(=[N+](C)C)cc-3sc2c1	4.6	18.2	5.1	-5.5	8.4	-32.8*
COc1ccc(OC)c(NC(=O)COC(=O)CN(C)S(=O)(=O)c2ccc(C)cc2)c1	0.1	0.2	-6.2	-2.2	-1.9	1.0
NC(=O)CSc1ccc(S(=O)(=O)N2CCOCC2)cn1	37.6*	42.7*	13.0	·	19.8	·
C=CCOc1cccc(C(=O)N2CCC(CCC(=O)NC3CC3)CC2)c1	3.8	-3.8	-7.4	·	0.0	0.8
Cc1nc(S/C(=C/c2ccc(-c3cccc(Cl)c3)o2)C(=O)O)n[nH]1	2.3	-6.3	-8.3	-33.5	0.5	-35.3*
COc1ccc(NC(=O)c2cc(S(=O)(=O)N3CCCCC3)c[nH]2)cc1	6.8	6.6	-7.5	·	4.0	-3.2
CC(C)COC(=O)N(C)C[C@@H]1OCc2cnnn2CCCC(=O)N([C@@H](C)CO)C[C@H]1C	·	·	-1.2	·	·	·
COc1ccc(C(=O)N2C(=S)NC(=O)/C2=C\c2ccc(C)cc2)cc1	-20.5	-28.0	-74.8	-76.0	-15.4	-28.0*
Oc1ccc(-c2nc(-c3ccc(O)c(O)c3)cs2)cc1	17.6	23.6	9.2	0.0	-2.1	-68.0*
O=C(CCCCCNC(=O)N1CCn2c1nc1ccccc12)NCc1ccc(F)cc1	5.6	8.0	-5.1	·	3.6	2.3
Cc1cc([N+](=O)[O-])ccc1-c1ccc(/C=N/NC(=O)Cc2ccccc2)o1	-2.4	0.2	-2.2	88.7*	-4.5	-15.4
CC(/C=C/c1ccc(N(C)C)cc1)=N/N=C1/NC(=O)CC(C(=O)Nc2ccc(Cl)cc2)S1 (centres undefined)	-7.2	-33.2	-63.7	-50.0	-11.6	2.6
CCOc1ccc(C2CC(c3c(O)c4ccccc4oc3=O)=NN2c2ccccc2)cc1OC (centres undefined)	-44.2	-72.5	-5.6	141.2*	-7.8	?
CCCCn1c(/N=C/c2c[nH]c3ccccc23)nc2ccccc21	3.5	2.6	-8.2	-10.8	1.5	-5.4
CC(C)n1cnnc1SCC(=O)NNC(=O)COc1ccc(Cl)cc1	3.0	8.2	-6.2	·	5.0	2.1
SMILES	Bcl-xL primary	MCL1-BIM inh	eLon inh	EBV gp42 block	GLD-1 TGE inh	MEX-5 binding
COC(=O)c1cccc(NC(=O)COC(=O)CSc2nc(C)cc(C)n2)c1	135.2*	6.8	-0.9	-14.5	4.5	-0.3
CCOC(=O)N1CCC(Nc2cc(C)nc3c(-c4ccccc4OC)c(C)nn23)CC1	1.9	6.1	-17.1	-0.6	3.1	-1.2
CN1C(=O)N(C)C2(c3ccccc3)Nn3c(s/c(=C/c4ccccc4F)c3=O)=NC12c1ccccc1 (centres undefined)	-4.1	-2.3	·	-19.6	3.8	-2.4
CCN(CC)C(=O)Cn1c(C)c(/C=C/c2cc[n+](C)cc2)c2ccccc21	-98.1	-214.8	i	·	60.3*	?
COc1cc(Cn2nnc3ccccc32)cc(Br)c1O	3.6	4.5	1.0	·	12.2	-1.3
CN(C)c1ccc(NC(=O)CSc2nnc(-c3ccco3)c(-c3ccco3)n2)cc1	25.2	31.7	9.3	·	5.5	-4.6
Cn1c(C(C#N)C2=C(Cl)C(=O)N(c3ccccc3)C2=O)nc2ccccc21 (centres undefined)	50.5*	42.0*	·	19.5	44.9*	·
Nc1c(C(=O)NCC2CCCO2)sc2nc3c(c(-c4ccco4)c12)CC/C3=C\c1ccco1 (centres undefined)	·	·	-6.9	98.2*	·	·
COc1ccc(-n2c(O)c(/C=N/NS(=O)(=O)c3ccc(C)cc3)c3ccccc3c2=O)cc1OC	48.4*	26.5	-497.8	-22.1	-74.0	5.1
Cc1ccc2c(c1)c1c3n2CCN(C(=O)CN2CCN(C)CC2)C3CCC1 (centres undefined)	1.7	-5.6	0.0	-8.1	3.8	-1.9
CCN(CC)CCCN1C=C2C(=O)C(C)(OC(=O)CCC(=O)OC)C(=O)C(Br)=C2C=C1c1ccc(OC)cc1 (centres undefined)	30.5*	29.8	-28.2	·	13.9	-10.9
CN(CCOc1ccc(Cl)c(Cl)c1)Cc1ccccc1	5.9	7.3	-6.7	·	5.9	0.1
CCn1cc(/C=C/c2cc[n+](C)cc2)c2ccccc21	40.7*	22.6	-272.8	·	65.7*	?
Nc1nnc(-c2cc3c(ccc4ccccc43)oc2=O)s1	·	·	·	65.6*	·	·
COc1ccc(S(=O)(=O)Nc2cccc3c2O[C@H](CN(C)C)[C@@H](C)CN([C@H](C)CO)C3=O)cc1	·	·	1.8	·	6.0	·
CN(C)CCN=Cc1c(O)n(-c2ccc(S(=O)(=O)N3CCOCC3)cc2)c(=O)c2ccccc12	·	·	1.1	·	·	·
O=C1C(Cl)=C(Nc2ccccc2O)C(=O)N1c1ccccc1	5.4	3.8	-11.6	-20.3	-3.2	-31.2*
CN(N=Nc1ccc([N+](=O)[O-])cc1)c1ccccc1	4.5	5.9	1.1	81.9*	8.8	-58.1*
O=C(NC1CCCCCCC1)c1ccc(Br)cc1	67.8*	52.1*	-5.2	·	27.8	0.7
Oc1ccc(Br)cc1/C=N/n1c(-c2ccccc2)n[nH]c1=S	-18.5	-9.0	3.4	·	8.7	3.6
CCN(CC)S(=O)(=O)c1ccc(NC(=O)CCN2C(=O)C3CC=CCC3C2=O)cc1 (centres undefined)	-8.1	-13.5	-6.2	·	-1.8	·
COC(=O)/C=C1\S/C(=N\N=C\CC(=O)OC)NC1=O	11.2	10.4	7.6	4.2	6.6	-6.3
Cc1ccc(CNC(=O)CN2C(=O)COc3ccc(S(=O)(=O)N4CCCCC4)cc32)o1	-0.1	2.0	-3.9	·	0.4	-0.1
